Assay [1] concerns the target ATP-dependent 6-phosphofructokinase (Trypanosoma brucei brucei) (UniProt O15648). Kind of assay: qHTS Assay to Find Inhibitors of T. brucei phosphofructokinase: hit validation (AID 492961).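 Also: luminescence reports ADP formed as PFK phosphorylates fructose-6-phosphate with ATP.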 As to conditions: T. brucei PFK, ADP-Glo luminescence; series mostly up to 51.4 µM. In a few lines: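 Measures ADP output of PFK (1.25 nM) at 0.1 mM ATP, 0.5 mM F6P, pH 8.0 TEA buffer with 5 mM MgCl2. No-enzyme wells define full inhibition; uninhibited enzyme wells define zero.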
In general terms: In qHTS, concentration-response curves come from the screen itself.

For assay [2], the target named is Methanococcus maripaludis chaperonin (MmCpn) (UniProt Q6LX38). Briefly: High-Throughput Screening for Modulators of Cytosolic Chaperonin Activity: MmCpn Primary Screen (AID 488978).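 Also: 50 nM MmCpn enzyme hydrolysing 30 µM ATP at 37 °C.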 The conditions noted are these: Purified MmCpn ATPase activity, ADP HTRF detection, 10 min; series mostly up to 76.9 µM. The source says:
Chaperonins are key components of the cellular chaperone machinery. These large complexes consist of two stacked 7-9 membered rings, each containing a central cavity. Substrates are folded within the cavity in an ATP-dependent manner. TRiC is a complex of eight different, essential proteins. As each of the genes encoding the eight subunits is essential for cell viability and no protocol has been developed to overexpress this enzyme to high levels, several groups have turned to the archaeal homolog of TRiC from Methanococcus maripaludis (MmCpn) as a model system for the study of the type II chaperonin family.
MmCpn was kindly provided by the laboratory of Judith Frydman.
1. Dispense 1.5 ul enzyme of either TriC at 100 nM or MmCpn at 50 nM final concentration.
2. Transfer 23 nl of compound to plate, incubate 5 min at RT.
3. 1.5 ul ATP at 30 uM at final concentration dispensed into plate.
4. Incubate for 10 minutes at 37C (MmCPN), 30C (TriC).
5. 3 ul of the Cisbio ADP Transcreener HTRF detection reagent prepared according to protocol dispensed into plate.
6. Incubate for 5 minutes.
7. Read using EnVision plate reader at Excitation = 320nm and Emission = 590nm, 665nm
For orientation: Time-resolved FRET reads energy transfer from a long-lived donor to a nearby acceptor.

Assay [3] deals with D(1A) dopamine receptor (Homo sapiens) (UniProt P21728). Briefly: HTS Assay for Allosteric Agonists of the Human D1 Dopamine Receptor: Primary Screen for Agonists (AID 488981). As to conditions: Inducible HEK293 T-REx D1 cells, calcium-flux fluorescence, 180 s kinetic; series mostly up to 41.8 µM. In a few lines:
(§1)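 Calcium flux in an inducible, force-coupled HEK293 Trex D1 line (overnight at 30 C): agonist mode is the 180 s kinetic read after compound; potentiator mode is the following 180 s read after dopamine at EC20.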

For assay [4] the target is unchanged. Kind of assay: HTS Assay for Allosteric Agonists of the Human D1 Dopamine Receptor: Primary Screen for Potentiators (AID 488982). The conditions noted are these: HEK293 T-REx D1 inducible cells, calcium flux, kinetic fluorescence; series mostly up to 8.37 µM. In a few lines: as §1
Background: Calcium assays in cells follow changes in intracellular calcium, usually with a dye or a luminescent sensor.

Assay [5] has the same target. Briefly: HTS Assay for Allosteric Agonists of the Human D1 Dopamine Receptor: Primary Screen for Antagonists (AID 488983).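 Also: calcium flux response to an EC80 dopamine challenge measured with no-wash dye; nearly all actives have a fitted effect of over 65% in size.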 The conditions noted are these: D1 receptor cell assay, antagonist mode, qHTS titration; series mostly up to 41.8 µM. In a few lines:
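Screening of inducible HEK293 T-REx D1 cells: compound first, EC80 dopamine 180 s later, each phase read kinetically for calcium over 180 s.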

A short description of assay [6]: Validation screen for small molecules that induce genotoxicity in human embryonic kidney (HEK293T) cells expressing luciferase-tagged ELG1 (AID 493106). The conditions noted are these: luminescence; series mostly up to 46.1 µM. In a few lines: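 Reporter-gene quantitative HTS in HEK293T cells carrying luciferase-tagged ELG1, whose level climbs under genotoxic stress. Compound exposure lasts 16 hr at 37 °C before luciferase detection.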

In assay [7] the target is ATPase family AAA domain-containing protein 5 (Homo sapiens) (UniProt Q96QE3). Kind of assay: Validation screen for small molecules that inhibit ELG1-dependent DNA repair in human embryonic kidney (HEK293T) cells expressing luciferase-tagged ELG1 (AID 493107).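 Also: cells co-treated with the DNA-damaging agent 5-fluorouridine alongside compound; inhibitors lower the ELG1-luciferase luminescence signal; nearly all actives have a fitted effect of over 70% in size.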 As to conditions: HEK293T ELG1-luciferase level, luminescence, 5-fluorouridine co-treatment, 16 h; series mostly up to 46.1 µM. From the text:
NIH Molecular Libraries Probe Production Network [MLPCN]
NIH Chemical Genomics Center [NCGC]
Assay Provider: Kyungjae Myung, NHGRI, NIH
Keywords: MLPCN, qHTS, NCGC, genotoxicity, cancer
Cancer cells divide rapidly compared to normal cells in the body. During cell division, cancer cells need to duplicate their genome by DNA replication. The failure of genome duplication leads to cancer cells' death. Therefore, inhibitors of DNA replication could specifically kill cancer cells. Based on this concept, many chemotherapeutic agents were developed and have been used to treat cancer patients. However, there are a limited number of agents available in the clinical setting, and some of those that do exist have low efficacy and severe side effects. Therefore, if we can find the compounds that effectively block DNA replication either by directly damaging DNA or by inhibiting other cellular mechanisms, the options for cancer treatment will be broadened. With this in mind, we developed a quantitative high-throughput ELG1-luciferase reporter gene assay. Small molecules that specifically block ELG1 function in response to DNA damage can be identified by monitoring the suppression of luciferase activity. Since ELG1 defines a pathway for repairing DNA damage, agents blocking ELG1 function can be used to sensitize cancer cells to chemotherapeutic agents whose mechanism of action involves the induction of DNA damage.
For genotoxicity screening, 2,000 cells in 4 uL/well were dispensed into white, solid-bottom 1536-well plates using a solenoid-based dispenser. Following transfer of 1 uL 5-Fluorouridine and 23 nL compound or DMSO vehicle by a pin tool, the plates were incubated 16 hr at 37 °C and 5% CO2. 5 ul ONE-Glo (Promega) was then added to each plate and following a 30 min incubation at room temperature, luciferase activity was quantified on a ViewLux CCD-based plate reader.

Assay [8] concerns the target Transient receptor potential cation channel subfamily V member 1 (Homo sapiens) (UniProt Q8NER1). Kind of assay: HTS Assay for Compounds that Act as Enhancers of the Vanilloid Receptor 1 (AID 488979). As to conditions: TRPV1-expressing cells, enhancer of channel activity, stimulated with capsaicin at EC20; series mostly up to 41.7 µM. In a few lines:
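Calcium influx kinetics via Fluo-8 (480/520 nm) in TRPV1-expressing cells, 2000/well cultured overnight at 35.5C. Compound-alone read 3 min (agonist phase), followed by EC20 capsaicin challenge for 2 min (enhancer phase).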

Assay [9] concerns the target Thyrotropin receptor (Homo sapiens) (UniProt P16473). Briefly: qHTS Assay for Antagonists of the Thyroid Stimulating Hormone Receptor (AID 488980). As to conditions: TSHR-expressing cells, cAMP antagonist read-out; series mostly up to 57.5 µM. In a few lines:
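TSHR-HEK293 cells; 70 uM RO 20-1724 PDE inhibitor; compound + EC80 TSH (4 nM final); anti-cAMP cryptate antibody/cAMP-d2 in lysis buffer, 30 min RT; HTRF 665/620 nm read.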

Assay [10] concerns the target Tyrosyl-DNA phosphodiesterase 1 (Homo sapiens) (UniProt Q9NUW8). Briefly: Confirmation Assay for Inhibitors of Tyrosyl-DNA Phosphodiesterase (TDP1) (AID 489007). Also: potency is read from the fitted curve at half-maximal effect; nearly all actives have a fitted effect of over 40% in size. The conditions noted are these: recombinant human TDP1 enzymatic activity, dose-response. In a few lines:
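Confirmation of primary-screen follow-ups in a qHTS format. Substrate cleavage by Tdp1 (1 nM) of a 3'-phosphotyrosine-FITC, 5'-biotin oligo (15 nM) was monitored as decreased AlphaScreen signal after a 5 min room-temperature reaction.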

Records with an inconclusive call do not appear. A call without a number means that no potency is given here. Active and inactive are the calls of the source. Calls follow the shape of the dose curve; as a rule, active = well fitted curve in the direction sought with a large enough effect; inconclusive = small, poorly fitted or top-dose-only effect, or another doubt; inactive = no such curve, though single readings can be large; an effect the other way counts as inactive or inconclusive.

Experimental findings from PubChem BioAssay (NCATS) are described below.

Sequence of D(1A) dopamine receptor (Homo sapiens) (P21728 whole entry, looked up): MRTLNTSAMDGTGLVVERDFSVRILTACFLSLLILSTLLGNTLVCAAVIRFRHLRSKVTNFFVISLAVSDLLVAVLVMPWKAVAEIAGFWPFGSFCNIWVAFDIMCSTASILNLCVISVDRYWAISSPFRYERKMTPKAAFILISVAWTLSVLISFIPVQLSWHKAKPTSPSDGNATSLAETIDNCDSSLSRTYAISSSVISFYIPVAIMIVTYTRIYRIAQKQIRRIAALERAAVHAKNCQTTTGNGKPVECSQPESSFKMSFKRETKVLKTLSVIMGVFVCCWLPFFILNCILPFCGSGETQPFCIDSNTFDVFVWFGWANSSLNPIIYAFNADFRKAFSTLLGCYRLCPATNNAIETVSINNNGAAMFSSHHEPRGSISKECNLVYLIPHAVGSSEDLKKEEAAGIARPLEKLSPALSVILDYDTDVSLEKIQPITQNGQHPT
Sequence of Methanococcus maripaludis chaperonin (MmCpn) (Q6LX38 1-543): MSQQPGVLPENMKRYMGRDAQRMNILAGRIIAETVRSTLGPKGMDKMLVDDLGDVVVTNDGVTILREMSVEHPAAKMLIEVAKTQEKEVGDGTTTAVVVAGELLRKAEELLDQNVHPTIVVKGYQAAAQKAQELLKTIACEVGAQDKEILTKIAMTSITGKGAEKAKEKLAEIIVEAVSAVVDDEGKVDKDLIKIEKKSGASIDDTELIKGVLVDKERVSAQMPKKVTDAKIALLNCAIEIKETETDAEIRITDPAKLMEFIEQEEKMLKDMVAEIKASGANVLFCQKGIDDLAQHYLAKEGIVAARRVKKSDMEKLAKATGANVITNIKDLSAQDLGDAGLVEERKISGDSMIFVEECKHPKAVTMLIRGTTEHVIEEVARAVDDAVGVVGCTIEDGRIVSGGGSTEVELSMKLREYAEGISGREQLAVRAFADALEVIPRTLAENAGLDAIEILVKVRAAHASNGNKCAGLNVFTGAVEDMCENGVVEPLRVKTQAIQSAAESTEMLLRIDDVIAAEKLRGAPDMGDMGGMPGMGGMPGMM
Sequence of ATP-dependent 6-phosphofructokinase (Trypanosoma brucei brucei) (O15648 whole entry, looked up): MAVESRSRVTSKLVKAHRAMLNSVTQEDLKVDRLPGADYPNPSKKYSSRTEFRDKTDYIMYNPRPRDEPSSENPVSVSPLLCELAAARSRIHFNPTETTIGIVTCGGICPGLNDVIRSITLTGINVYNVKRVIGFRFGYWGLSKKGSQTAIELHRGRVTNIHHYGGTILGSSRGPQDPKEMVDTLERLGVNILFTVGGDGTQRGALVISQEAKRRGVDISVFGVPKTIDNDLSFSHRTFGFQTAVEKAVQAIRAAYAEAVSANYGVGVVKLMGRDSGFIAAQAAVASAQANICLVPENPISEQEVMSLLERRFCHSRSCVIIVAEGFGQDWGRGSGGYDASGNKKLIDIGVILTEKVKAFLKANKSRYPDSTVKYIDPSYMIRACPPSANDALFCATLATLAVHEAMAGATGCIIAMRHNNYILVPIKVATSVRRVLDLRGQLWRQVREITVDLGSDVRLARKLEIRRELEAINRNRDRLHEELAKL
Sequence of ATPase family AAA domain-containing protein 5 (Homo sapiens) (Q96QE3 whole entry, looked up, the tested form may be a part): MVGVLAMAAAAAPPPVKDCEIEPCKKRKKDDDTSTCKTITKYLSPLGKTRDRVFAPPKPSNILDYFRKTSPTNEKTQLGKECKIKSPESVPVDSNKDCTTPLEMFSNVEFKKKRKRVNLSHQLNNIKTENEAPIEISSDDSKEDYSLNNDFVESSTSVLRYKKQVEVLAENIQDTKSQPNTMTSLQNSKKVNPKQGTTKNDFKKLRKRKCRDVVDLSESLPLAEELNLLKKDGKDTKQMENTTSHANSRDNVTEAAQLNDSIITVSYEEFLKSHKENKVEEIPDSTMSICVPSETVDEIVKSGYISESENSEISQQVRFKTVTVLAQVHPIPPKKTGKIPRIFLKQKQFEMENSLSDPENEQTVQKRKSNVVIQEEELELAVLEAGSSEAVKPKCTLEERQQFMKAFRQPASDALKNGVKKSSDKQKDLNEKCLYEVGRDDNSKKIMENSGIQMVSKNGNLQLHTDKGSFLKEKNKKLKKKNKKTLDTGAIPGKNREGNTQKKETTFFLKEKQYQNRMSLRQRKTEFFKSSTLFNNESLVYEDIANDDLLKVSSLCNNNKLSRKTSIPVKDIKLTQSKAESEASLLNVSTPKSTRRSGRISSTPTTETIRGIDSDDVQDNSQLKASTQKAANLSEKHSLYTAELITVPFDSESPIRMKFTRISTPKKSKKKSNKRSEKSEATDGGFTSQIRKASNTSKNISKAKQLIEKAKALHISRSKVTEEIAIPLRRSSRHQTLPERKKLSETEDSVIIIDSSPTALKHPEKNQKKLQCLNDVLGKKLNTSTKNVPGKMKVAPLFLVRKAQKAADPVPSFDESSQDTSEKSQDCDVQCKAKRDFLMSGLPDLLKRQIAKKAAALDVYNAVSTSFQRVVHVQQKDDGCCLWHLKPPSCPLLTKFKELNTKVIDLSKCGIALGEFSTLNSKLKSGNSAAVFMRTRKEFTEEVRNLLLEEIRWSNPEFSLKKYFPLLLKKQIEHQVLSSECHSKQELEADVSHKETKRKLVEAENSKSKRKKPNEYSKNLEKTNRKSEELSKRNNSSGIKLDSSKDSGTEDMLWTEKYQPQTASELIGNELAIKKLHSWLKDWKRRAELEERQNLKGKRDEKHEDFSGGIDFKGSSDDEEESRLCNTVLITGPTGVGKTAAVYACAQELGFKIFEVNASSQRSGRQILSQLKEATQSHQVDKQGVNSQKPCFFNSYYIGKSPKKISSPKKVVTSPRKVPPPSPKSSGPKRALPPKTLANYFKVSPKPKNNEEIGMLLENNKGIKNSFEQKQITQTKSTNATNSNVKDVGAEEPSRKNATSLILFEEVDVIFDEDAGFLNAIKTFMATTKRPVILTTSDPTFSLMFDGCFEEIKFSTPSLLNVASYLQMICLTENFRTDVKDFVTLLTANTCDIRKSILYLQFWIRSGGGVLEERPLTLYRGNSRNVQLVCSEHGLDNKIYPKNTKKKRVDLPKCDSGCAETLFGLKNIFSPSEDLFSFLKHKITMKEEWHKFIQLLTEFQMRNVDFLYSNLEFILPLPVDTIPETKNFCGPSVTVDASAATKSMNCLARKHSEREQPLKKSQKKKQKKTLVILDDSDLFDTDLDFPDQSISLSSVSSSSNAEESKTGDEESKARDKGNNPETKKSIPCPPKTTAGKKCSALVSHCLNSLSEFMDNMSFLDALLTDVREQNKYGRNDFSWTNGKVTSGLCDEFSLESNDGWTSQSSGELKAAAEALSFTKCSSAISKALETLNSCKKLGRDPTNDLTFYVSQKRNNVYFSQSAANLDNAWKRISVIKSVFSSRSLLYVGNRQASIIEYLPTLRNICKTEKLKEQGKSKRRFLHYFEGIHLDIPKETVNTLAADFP
Sequence of Thyrotropin receptor (Homo sapiens) (P16473 whole entry, looked up): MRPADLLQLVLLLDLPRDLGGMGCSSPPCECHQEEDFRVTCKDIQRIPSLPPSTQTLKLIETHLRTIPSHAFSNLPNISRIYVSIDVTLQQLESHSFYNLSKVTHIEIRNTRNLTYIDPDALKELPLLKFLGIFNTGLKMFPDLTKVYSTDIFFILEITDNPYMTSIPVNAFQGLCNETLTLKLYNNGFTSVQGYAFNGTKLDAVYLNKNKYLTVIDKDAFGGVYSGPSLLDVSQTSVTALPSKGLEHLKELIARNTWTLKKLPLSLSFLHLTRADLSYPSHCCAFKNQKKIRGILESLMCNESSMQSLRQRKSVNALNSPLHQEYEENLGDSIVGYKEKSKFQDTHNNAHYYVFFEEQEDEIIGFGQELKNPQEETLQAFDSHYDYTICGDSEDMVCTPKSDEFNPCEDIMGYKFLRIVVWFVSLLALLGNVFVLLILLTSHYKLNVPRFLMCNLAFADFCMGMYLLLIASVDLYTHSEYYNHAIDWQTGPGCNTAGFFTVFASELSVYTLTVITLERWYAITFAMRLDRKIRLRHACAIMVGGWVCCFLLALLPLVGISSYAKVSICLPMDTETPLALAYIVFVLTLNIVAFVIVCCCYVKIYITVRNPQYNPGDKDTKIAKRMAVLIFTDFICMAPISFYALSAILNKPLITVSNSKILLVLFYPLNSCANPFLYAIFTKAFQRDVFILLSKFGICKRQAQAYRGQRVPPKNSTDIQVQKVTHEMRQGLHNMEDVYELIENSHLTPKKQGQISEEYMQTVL
Sequence of Transient receptor potential cation channel subfamily V member 1 (Homo sapiens) (Q8NER1 whole entry, looked up): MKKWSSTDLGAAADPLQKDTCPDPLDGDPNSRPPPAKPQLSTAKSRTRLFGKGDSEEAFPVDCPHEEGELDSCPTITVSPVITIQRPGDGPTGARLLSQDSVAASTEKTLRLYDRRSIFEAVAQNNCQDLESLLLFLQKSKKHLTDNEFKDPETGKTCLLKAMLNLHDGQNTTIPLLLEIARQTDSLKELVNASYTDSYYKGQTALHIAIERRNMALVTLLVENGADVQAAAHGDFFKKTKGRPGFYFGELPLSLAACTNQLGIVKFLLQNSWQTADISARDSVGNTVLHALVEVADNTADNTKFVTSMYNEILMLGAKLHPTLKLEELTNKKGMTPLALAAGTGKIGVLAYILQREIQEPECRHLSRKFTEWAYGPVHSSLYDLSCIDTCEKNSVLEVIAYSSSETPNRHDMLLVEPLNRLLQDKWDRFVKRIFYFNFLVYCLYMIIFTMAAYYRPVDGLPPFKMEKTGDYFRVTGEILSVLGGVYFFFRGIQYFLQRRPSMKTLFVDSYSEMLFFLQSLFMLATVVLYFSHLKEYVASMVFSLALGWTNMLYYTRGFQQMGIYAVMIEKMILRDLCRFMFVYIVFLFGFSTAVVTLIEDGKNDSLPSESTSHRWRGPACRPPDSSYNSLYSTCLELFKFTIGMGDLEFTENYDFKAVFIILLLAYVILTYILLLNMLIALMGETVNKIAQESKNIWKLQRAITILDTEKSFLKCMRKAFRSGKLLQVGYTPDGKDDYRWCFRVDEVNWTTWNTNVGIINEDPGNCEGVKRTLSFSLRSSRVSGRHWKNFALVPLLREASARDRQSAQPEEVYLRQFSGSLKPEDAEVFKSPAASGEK

Turning to `Oc1c(Cl)cc(Cl)c(Cl)c1Cc1c(O)c(Cl)cc(Cl)c1Cl`, the Potency result in assay [1] was “inactive”.
Consider `CC(C)=CCOc1ccc(/C=C/C(=O)c2ccc(OCC=C(C)C)cc2OCC(=O)O)cc1`, for which the Potency result in assay [1] was “inactive”.
Turning to `CC(C)(C)NC[C@H](O)COc1nsnc1N1CCOCC1`, the compound was classed as inactive in assay [2], in [3], in [4], in assay [5], in assay [6] and in assay [7].
On to `Cc1nc(-c2ccc(Cl)cc2)oc1COC(C)(C)C(=O)O`, for which, in assay [1], the Potency result was “inactive”.
The same measure, in the same setting: to `NS(=O)(=O)c1ccc(Cl)c(S(N)(=O)=O)c1` belongs “inactive”; to `COc1ccc(/C=N/NC(=O)c2ccncc2)cc1OC`, “inactive”; to `CCCCCCCCCCCCSCCOCCO`, “inactive”.
With `CC(=O)OC[C@H]1O[C@@H](n2ncc(=O)[nH]c2=O)[C@H](OC(C)=O)[C@@H]1OC(C)=O`, the Potency result in assay [1] was “inactive”.
`Nc1ccc(S(=O)(=O)Nc2cnc3ccccc3n2)cc1`: the Potency result in assay [1] is “inactive”.
As to `CCc1oc2ccccc2c1C(=O)c1cc(I)c(O)c(I)c1`, the Potency result in assay [1] was “inactive”.
With `CN(C)CCC[C@@]1(c2ccc(F)cc2)OCc2cc(C#N)ccc21`, the Potency result in assay [1] is “inactive”.
For the compound `CN=C(N)NCCC[C@H](N)C(=O)O`, the compound was called inactive in assay [2], in [3], in assay [4], in [5], in assay [6] and in assay [7].
For `O=C(NC1CCN(CCc2c[nH]c3ccccc23)CC1)c1ccccc1`, the Potency result in [1] was “inactive”.
For the compound `FC1(F)C(F)(F)C(F)(F)C2(F)C(F)(F)C(F)(F)C(F)(F)C(F)(F)C2(F)C1(F)F` (stereo unspecified), the Potency result in [1] is “inactive”.
In the case of `FC(F)(F)C(F)(F)C(F)(F)C(F)(F)C(F)(F)C(F)(F)C(F)(F)C(F)(F)Br`, in assay [1], the Potency entry is “inactive”.
Turning to `CCOC(=O)[C@H](CCc1ccccc1)N[C@@H](C)C(=O)N1[C@H](C(=O)O)C[C@H]2CCCC[C@@H]21`, the result in [2], in assay [3], in [4], in assay [5], in assay [6] and in assay [7] was inactive. Besides, the Potency result in assay [1] is “inactive”.
Consider `Cc1ccc(-c2ncc(Cl)cc2-c2ccc(S(C)(=O)=O)cc2)cn1`, for which, in assay [1], the Potency result was “inactive”.
As for `CCOc1cc(OCC)c(C(=O)CCC(=O)O)cc1OCC`, the Potency entry in [1] was “inactive”.
As for `O=[N+]([O-])c1cccc(S(=O)(=O)NCCNS(=O)(=O)c2cccc([N+](=O)[O-])c2)c1`, in assay [1], the Potency entry was “inactive”.
Regarding `CC(=O)OCC1=C(C(=O)O)N2C(=O)[C@@H](NC(=O)CSc3ccncc3)[C@H]2SC1`, the result in [8] and in [9] was inactive. Also, the Potency in [10] is 2 µM (active).
Regarding `Cc1ncc(CO)c(C=O)c1O`, the Potency entry in assay [1] was “inactive”.
With `NCCNc1cccc2ccccc12`, the Potency result in [1] is “inactive”.
Still for that read-out and setting: to `COc1cc(N)c(Cl)cc1C(=O)NC1CCN(Cc2ccccc2)CC1` belongs “inactive”; to `CCC1Nc2cc(Cl)c(S(N)(=O)=O)cc2S(=O)(=O)N1` (stereo unspecified), “inactive”.
For `NC(N)=NCc1cccc(I)c1`, the call in [2], in [8], in assay [9], in assay [3], in assay [4] and in assay [5] was inactive. Also, the call in assay [6] and in assay [7] was inactive. Moreover, the Potency entry in [1] is “inactive”.
Consider `O=C(CCCN1CC=C(n2c(=O)[nH]c3ccccc32)CC1)c1ccc(F)cc1`, for which, in assay [1], the Potency result was “inactive”.
For the compound `C#C[C@]1(O)CC[C@H]2[C@@H]3CCc4cc(OC)ccc4[C@H]3CC[C@@]21C`, the Potency result in assay [1] is “inactive”.
For the compound `NC(=O)n1c(O)c(C(=O)c2cccs2)c2cc(Cl)ccc21`, the Potency entry in [1] was “inactive”.
On the same count and under the same terms, with `CC(C)(C)NC[C@H](O)COc1cccc2c1CCCC2=O` the entry was “inactive”; with `CCc1oc2ccccc2c1C(=O)c1cc(Br)c(O)c(Br)c1`, “inactive”.
Same read-out and setting: with `CC(=O)Nc1ccc(OCC(O)CNC(C)C)cc1` (stereo unspecified) the entry was “inactive”; with `C/C=C/C=N/NC(=O)c1ccncc1`, “inactive”; with `COc1ccc(CN(CCN(C)C)c2ncccn2)cc1`, “inactive”.
With `OCCOCCN1CCN(C2=Nc3ccccc3Sc3ccccc32)CC1`, in [1], the Potency result is “inactive”.
For the compound `CCCc1ncc(C[n+]2ccccc2C)c(N)n1`, the Potency result in [1] was “inactive”.
